Among the data in PubChem BioAssay (EPA / NIEHS) are outcome and AC50 values, retold here.

Where “and” joins values, the source holds several entries; their conditions need not be identical. Equal values may be shown once. Results filed as inconclusive are left out. Calls of active or inactive are those of the source. Rule for the calls, unless noted: active = hit-call score of the fitted dose curve at least 0.9, where 1 is the maximum; inconclusive = response in the unintended direction; inactive = score below 0.9.

As usually defined, the AC50 is the midpoint of the concentration-response curve, whichever way the signal moves.

The target in assay [1] is Retinoic acid receptor alpha (Homo sapiens) (UniProt P10276). Briefly: NVS_NR_hRAR_Antagonist: NovaScreen (NVS) Nuclear Receptor Binding Assay for human Retinoic Acid Alpha Receptor Antagonism (RAR) (AID 2283358). The method, boiled down: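 Chemicals were first tested in duplicate at 25 uM, then actives in concentration series, in a cell-free TR-FRET antagonist binding format. Measurements were taken 2 hours after dosing and loss of signal was evaluated against DMSO controls.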

The target of assay [2] is human Peroxisome Proliferator-activated Receptor alpha (PPARa), PPARA (gene 5465) (UniProt Q07869). Briefly: NVS_NR_hPPARa: NovaScreen (NVS) Nuclear Receptor Binding Assay for human Peroxisome Proliferator-activated Receptor alpha (PPARa) (AID 2283359).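 Note: activity means loss of TR-FRET signal versus DMSO baseline.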 The method, boiled down:
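One-hour incubation, cell-free extracted protein, TR-FRET binding readout; signal loss vs DMSO scored. Screen: 25 uM duplicates, confirmatory dose series for actives.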

The target of assay [3] is Retinoic acid receptor alpha (Homo sapiens) (UniProt P10276). Briefly: NVS_NR_hRARa_Agonist: NovaScreen (NVS) Nuclear Receptor Binding Assay for human Retinoic Acid Alpha Receptor Agonism (RAR) (AID 2283361). An outline of the steps:
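Compounds screened at 25 uM, duplicate, then in concentration series if active. Detection: TR-FRET gain of signal versus DMSO after 2 h with cell-free extracted RARα.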

For assay [4], the target named is Nuclear receptor subfamily 1 group I member 2 (Homo sapiens) (UniProt O75469). Briefly: NVS_NR_hPXR: NovaScreen (NVS) Nuclear Receptor Binding Assay for human Pregnane X Receptor (PXR) (AID 2283365).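 Note: a drop in FRET signal versus DMSO baseline means the compound binds.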 The method, boiled down:
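Cell-free TR-FRET binding assay with extracted human PXR protein, read 2 h after dosing. Primary screen run in duplicate at 25 uM, actives followed in concentration series; loss of signal fitted against DMSO baseline.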

For assay [5], the target named is guinea pig Sigma Receptor, Non-selective Binding, SIGMAR1 (gene 100135589) (UniProt Q60492). Briefly: NVS_OR_gSIGMA_NonSelective: NovaScreen (NVS) Nuclear Receptor Binding Assay for guinea pig Sigma Receptor, Non-selective Binding (AID 2283367). The method, boiled down: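 Test chemicals were screened in duplicate at 25 uM, then in concentration series if active, against radioligand binding to guinea pig brain membranes; filtration and scintillation counting at 1 h measured remaining bound ligand.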

The test system of assay [6] is guinea pig Dopamine Transporter (DAT), gene 100714898. Briefly: NVS_TR_gDAT: NovaScreen (NVS) Transporter Assay for guinea pig Dopamine Transporter (DAT) (AID 2283369).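 Note: active compounds lower bound radioligand signal relative to DMSO.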 The method, boiled down:
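Guinea pig striatal membranes, cell-free radioligand binding with filter-based scintillation counting, read 2 h after dosing. Loss of signal versus DMSO baseline; single-concentration primary (25 uM) then concentration-response up to 50 uM.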

In assay [7] the target is Peroxisome proliferator-activated receptor gamma (Homo sapiens) (UniProt P37231). Briefly: NVS_NR_hPPARg: NovaScreen (NVS) Nuclear Receptor Binding Assay for human Peroxisome Proliferator-activated Receptor gamma (PPARg) (AID 2283370). An outline of the steps:
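Cell-free fluorescence polarization binding to human PPARg protein, read 2 h after dosing. Primary screen in duplicate at 25 uM, actives followed in concentration series; loss of signal relative to DMSO scored.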

The target of assay [8] is human Dopamine Transporter (DAT), SLC6A3 (gene 6531) (UniProt Q01959). Briefly: NVS_TR_hDAT: NovaScreen (NVS) Transporter Assay for human Dopamine Transporter (DAT) (AID 2283374).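 Note: activity means loss of bound radioligand signal relative to DMSO.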 An outline of the steps: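 Extracted human SLC6A3 protein incubated 1 h with radioligand and test chemical; bound fraction separated on filters and counted. Single 25 uM duplicate screen preceded concentration-response follow-up; positive and negative controls on every plate.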

Assay [9] concerns the target human Norepinephrine Transporter (NET), SLC6A2 (gene 6530) (UniProt P23975). Kind of assay: NVS_TR_hNET: NovaScreen (NVS) Transporter Assay for human Norepinephrine Transporter (NET) (AID 2283377).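 For AC50: displacement of radioligand from human NET seen as loss of scintillation signal.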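 Note: cell-free membrane protein extracted from CHO cells expressing human NET.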 An outline of the steps: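 In this cell-free binding screen, chemicals at 25 uM (duplicate) compete with a radioligand for CHO-derived human NET over 1 hour, with filter-based radiodetection.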

For assay [10], the target named is Estrogen receptor beta (Homo sapiens) (UniProt Q92731). Briefly: OT_ER_ERbERb_0480: Odyssey Thera (OT) 8-hour HEK293T Protein-Complementation Assay for Estrogen Receptor-beta/-beta Homodimer (AID 2283357).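 Note: active means signal gain over DMSO baseline.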 An outline of the steps: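 Fluorescence gain from complemented reporter fragments on ER-beta LBD homodimer in HEK293T was quantified against DMSO controls after 8 h treatment, fixation in 4% formaldehyde and Draq5 staining.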

Assay [11] has the same target. Kind of assay: OT_ER_ERbERb_1440: Odyssey Thera (OT) 24-hour HEK293T Protein-Complementation Assay for Estrogen Receptor-beta/-beta Homodimer (AID 2283380).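 Note: fluorescence gain from ER beta LBD homodimer complementation read by laser scanning cytometry; scored as signal increase over DMSO baseline for both agonists and antagonists.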 An outline of the steps: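 HEK293T cells stably expressing human ER-beta LBD (aa 310-547) PCA homodimer pair, dosed 24 h; formaldehyde-fixed, Draq5-stained. Readout: increase in nuclear (agonist) or nuclear plus cytoplasmic (antagonist) fluorescence intensity versus DMSO, gain-of-signal fitting.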

Assay [12] deals with Estrogen receptor (Homo sapiens) (UniProt P03372). Kind of assay: OT_ERa_GFPERaERE_0480: Odyssey Thera (OT) 8-hour HeLa Transcription Induction Assay for Estrogen Receptor (AID 2283381; active = hit-call score of the fitted dose curve at least 0.9, where 1 is the maximum; inactive = score below 0.9). An outline of the steps:
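An 8 h HeLa transcription-induction format with a GFP reporter under ERE control, read by fluorescence microscopy; single endpoint fitted positively with DMSO as baseline.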

Assay [13] addresses human Adenosine Transporter (Adot), SLC29A1 (gene 2030) (UniProt Q99808). Briefly: NVS_TR_hAdoT: NovaScreen (NVS) Transporter Assay for human Adenosine Transporter (Adot) (AID 2283368). The method, boiled down:
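Binding displacement on U937 extracted protein, read 1 h post-dose by filtration and scintillation counting. Primary duplicate test at 25 uM, then singleton concentration series with 50 uM top; DMSO baseline.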

Assay [14] deals with rat Serotonin Transporter (SERT), Slc6a4 (gene 25553) (UniProt P31652). Briefly: NVS_TR_rSERT: NovaScreen (NVS) Transporter Assay for rat Serotonin Transporter (SERT) (AID 2283375). The method, boiled down: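 Rat forebrain membranes; radioligand displacement at SERT read by filter-based scintillation counting, 1 h after dosing. Screened in duplicate at 25 uM, actives then run in concentration series; loss of signal versus DMSO baseline.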

Assay [15] deals with PGR (gene 5241) (UniProt P06401). Kind of assay: NVS_NR_hPR: NovaScreen (NVS) Nuclear Receptor Binding Assay for human Progestron Receptor (PR) (AID 2283360).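 Note: active means loss of bound radioligand signal versus DMSO baseline.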 The method, boiled down: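 Radioligand competition binding on receptor extracted from T47D cells, read by scintillation counting 18 h after dosing. Loss of signal versus DMSO; primary screen in duplicate at 25 uM, actives followed in concentration series.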

Assay [16] addresses Agonist Androgen Response Element (ARE), AR (gene 367) (UniProt P10275). Briefly: OT_AR_ARELUC_AG_1440: Odyssey Thera (OT) 24-hour CHO-K1 Luciferase Assay for Agonist Androgen Response Element (ARE) (AID 2283379). An outline of the steps: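 Luminescence increase above DMSO, read after a 24 h compound treatment of CHO-K1 cells expressing an androgen response element luciferase reporter, gives the single primary endpoint; concentration-response fitting used the positive direction.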

Estrogen receptor beta (Homo sapiens), sequence (Q92731 whole entry, looked up, the tested form may be a part): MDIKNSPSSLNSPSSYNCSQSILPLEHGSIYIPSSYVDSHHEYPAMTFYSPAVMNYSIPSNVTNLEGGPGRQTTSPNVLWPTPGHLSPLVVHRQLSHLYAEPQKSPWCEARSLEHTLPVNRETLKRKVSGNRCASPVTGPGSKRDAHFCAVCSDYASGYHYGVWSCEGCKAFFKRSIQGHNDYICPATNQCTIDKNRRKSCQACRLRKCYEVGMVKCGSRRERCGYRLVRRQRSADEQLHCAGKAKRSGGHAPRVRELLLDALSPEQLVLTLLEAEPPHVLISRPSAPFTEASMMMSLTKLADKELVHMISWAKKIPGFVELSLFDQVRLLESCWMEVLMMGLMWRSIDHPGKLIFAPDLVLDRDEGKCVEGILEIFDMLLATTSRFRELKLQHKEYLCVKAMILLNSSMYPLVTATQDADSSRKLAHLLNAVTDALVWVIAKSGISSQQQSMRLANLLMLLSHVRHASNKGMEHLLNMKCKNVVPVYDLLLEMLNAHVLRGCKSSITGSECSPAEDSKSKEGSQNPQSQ
human Dopamine Transporter (DAT), SLC6A3 (gene 6531), sequence (Q01959 whole entry, looked up): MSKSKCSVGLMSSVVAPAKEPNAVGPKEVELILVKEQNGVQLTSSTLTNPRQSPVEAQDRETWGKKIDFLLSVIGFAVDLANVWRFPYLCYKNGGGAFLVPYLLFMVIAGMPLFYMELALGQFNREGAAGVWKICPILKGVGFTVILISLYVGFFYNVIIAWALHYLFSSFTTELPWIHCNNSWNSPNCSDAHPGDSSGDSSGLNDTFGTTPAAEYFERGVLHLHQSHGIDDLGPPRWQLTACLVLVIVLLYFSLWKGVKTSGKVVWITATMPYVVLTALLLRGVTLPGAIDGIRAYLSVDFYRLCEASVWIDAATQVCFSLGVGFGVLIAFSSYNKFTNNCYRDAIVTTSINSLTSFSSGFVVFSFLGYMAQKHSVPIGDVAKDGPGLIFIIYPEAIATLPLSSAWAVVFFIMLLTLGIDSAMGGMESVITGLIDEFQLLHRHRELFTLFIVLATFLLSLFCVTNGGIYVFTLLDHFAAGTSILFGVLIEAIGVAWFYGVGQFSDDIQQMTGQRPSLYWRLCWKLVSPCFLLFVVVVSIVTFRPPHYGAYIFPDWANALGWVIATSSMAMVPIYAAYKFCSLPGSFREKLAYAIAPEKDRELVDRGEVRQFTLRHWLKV
Retinoic acid receptor alpha (Homo sapiens), sequence (P10276 whole entry, looked up): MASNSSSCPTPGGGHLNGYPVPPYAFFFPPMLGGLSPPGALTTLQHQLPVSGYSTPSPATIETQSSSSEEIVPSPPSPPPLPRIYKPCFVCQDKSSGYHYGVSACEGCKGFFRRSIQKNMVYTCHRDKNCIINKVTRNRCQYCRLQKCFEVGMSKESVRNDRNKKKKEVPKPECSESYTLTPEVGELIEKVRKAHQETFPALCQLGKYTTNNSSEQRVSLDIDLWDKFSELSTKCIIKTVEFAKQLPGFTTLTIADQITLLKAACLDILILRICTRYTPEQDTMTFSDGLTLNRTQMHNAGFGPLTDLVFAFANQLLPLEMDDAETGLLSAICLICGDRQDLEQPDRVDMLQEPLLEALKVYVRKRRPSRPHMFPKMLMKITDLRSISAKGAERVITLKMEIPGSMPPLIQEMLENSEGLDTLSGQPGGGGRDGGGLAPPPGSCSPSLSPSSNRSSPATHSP
Estrogen receptor (Homo sapiens), sequence (P03372 whole entry, looked up): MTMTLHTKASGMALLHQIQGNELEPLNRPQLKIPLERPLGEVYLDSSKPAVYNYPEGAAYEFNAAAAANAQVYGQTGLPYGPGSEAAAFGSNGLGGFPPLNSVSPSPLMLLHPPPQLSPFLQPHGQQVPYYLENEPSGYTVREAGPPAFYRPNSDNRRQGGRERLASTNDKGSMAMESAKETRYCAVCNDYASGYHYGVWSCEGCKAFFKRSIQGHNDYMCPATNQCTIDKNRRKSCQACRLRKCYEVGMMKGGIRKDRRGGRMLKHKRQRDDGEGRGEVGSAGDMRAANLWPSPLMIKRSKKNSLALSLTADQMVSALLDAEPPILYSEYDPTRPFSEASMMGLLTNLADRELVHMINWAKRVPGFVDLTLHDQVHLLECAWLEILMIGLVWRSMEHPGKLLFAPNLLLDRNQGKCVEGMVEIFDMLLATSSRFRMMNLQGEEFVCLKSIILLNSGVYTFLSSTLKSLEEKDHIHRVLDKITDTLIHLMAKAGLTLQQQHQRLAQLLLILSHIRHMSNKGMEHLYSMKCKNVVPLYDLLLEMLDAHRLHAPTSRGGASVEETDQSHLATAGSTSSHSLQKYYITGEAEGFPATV
Nuclear receptor subfamily 1 group I member 2 (Homo sapiens), sequence (O75469 whole entry, looked up): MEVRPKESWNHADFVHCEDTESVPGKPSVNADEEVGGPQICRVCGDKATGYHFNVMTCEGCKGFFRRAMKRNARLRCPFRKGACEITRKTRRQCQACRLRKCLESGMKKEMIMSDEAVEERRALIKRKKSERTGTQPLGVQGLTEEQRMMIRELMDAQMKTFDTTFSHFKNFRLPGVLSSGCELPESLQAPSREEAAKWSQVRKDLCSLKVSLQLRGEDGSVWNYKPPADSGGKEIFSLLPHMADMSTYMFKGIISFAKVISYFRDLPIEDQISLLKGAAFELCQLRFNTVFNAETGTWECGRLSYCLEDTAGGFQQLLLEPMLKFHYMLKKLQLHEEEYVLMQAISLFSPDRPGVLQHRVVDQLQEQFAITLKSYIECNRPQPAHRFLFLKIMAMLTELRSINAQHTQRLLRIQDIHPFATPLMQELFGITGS
Peroxisome proliferator-activated receptor gamma (Homo sapiens), sequence (P37231 whole entry, looked up): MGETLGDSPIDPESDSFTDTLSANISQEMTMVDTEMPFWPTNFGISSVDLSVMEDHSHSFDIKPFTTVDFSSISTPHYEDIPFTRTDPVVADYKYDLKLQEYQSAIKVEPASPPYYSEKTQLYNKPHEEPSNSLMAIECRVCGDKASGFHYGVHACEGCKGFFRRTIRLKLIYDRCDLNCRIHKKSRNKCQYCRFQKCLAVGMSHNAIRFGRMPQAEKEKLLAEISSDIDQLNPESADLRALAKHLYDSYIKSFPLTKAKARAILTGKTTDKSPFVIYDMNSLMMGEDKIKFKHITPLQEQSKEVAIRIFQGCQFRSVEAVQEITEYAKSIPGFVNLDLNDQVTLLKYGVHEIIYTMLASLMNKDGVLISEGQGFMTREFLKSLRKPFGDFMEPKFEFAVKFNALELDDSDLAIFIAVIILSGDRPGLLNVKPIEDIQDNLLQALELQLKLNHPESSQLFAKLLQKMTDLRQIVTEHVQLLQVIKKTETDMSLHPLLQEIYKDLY
human Peroxisome Proliferator-activated Receptor alpha (PPARa), PPARA (gene 5465), sequence (Q07869 whole entry, looked up): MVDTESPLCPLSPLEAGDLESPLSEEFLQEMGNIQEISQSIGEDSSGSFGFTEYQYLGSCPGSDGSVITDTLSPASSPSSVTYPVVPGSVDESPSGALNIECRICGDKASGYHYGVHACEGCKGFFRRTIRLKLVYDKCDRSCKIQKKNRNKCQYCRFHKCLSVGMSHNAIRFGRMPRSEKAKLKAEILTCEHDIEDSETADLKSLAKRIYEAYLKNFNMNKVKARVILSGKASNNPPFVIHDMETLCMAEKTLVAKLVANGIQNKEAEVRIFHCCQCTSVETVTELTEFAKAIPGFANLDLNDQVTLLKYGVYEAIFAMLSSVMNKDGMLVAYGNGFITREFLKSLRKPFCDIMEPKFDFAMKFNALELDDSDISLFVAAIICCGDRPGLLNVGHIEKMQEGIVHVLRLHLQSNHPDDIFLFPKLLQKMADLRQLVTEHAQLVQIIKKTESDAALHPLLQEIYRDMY
human Norepinephrine Transporter (NET), SLC6A2 (gene 6530), sequence (P23975 whole entry, looked up): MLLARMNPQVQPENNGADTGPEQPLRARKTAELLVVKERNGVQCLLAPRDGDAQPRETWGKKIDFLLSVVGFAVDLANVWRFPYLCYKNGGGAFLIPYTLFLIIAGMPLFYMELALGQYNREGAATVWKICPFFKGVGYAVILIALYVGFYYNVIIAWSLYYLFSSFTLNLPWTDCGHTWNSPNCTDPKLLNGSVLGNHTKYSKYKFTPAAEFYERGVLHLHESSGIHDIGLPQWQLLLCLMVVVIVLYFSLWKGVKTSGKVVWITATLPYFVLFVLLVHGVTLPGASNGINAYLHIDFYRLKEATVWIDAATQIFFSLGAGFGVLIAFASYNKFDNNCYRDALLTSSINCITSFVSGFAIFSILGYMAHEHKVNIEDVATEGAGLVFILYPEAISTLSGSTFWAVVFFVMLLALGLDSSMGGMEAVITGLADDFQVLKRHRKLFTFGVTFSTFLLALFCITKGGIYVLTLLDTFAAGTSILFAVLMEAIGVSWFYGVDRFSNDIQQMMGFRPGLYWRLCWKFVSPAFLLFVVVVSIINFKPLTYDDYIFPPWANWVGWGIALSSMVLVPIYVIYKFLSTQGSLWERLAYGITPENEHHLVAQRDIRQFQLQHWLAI
rat Serotonin Transporter (SERT), Slc6a4 (gene 25553), sequence (P31652 whole entry, looked up): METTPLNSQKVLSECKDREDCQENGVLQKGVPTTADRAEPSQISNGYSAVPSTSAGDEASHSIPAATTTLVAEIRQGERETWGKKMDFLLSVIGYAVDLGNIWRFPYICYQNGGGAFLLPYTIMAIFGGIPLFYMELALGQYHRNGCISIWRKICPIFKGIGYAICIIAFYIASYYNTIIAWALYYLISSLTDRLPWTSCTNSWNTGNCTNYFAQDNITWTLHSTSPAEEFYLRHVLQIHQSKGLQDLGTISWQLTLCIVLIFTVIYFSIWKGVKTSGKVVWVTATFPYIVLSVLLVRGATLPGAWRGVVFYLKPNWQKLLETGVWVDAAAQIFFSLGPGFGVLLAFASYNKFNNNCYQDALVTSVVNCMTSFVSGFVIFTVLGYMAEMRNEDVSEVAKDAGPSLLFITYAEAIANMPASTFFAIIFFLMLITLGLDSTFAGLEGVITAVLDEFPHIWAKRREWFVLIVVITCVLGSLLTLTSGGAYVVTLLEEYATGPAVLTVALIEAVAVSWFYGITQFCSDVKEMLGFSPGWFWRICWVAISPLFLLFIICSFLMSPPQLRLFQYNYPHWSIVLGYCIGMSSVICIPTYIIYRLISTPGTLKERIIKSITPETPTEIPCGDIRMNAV

On to `CC/C(=C(\c1ccccc1)c1ccc(OCCN(C)C)cc1)c1ccccc1`, for which the compound was called inactive in assay [1], in [2], in assay [3], in assay [4] and in [7]. For the same compound, the AC50 is 0.491 µM (active) in [5], 3.1 µM (active) in assay [6], 6.98 µM (active) in [8] and 3.85 µM (active) in assay [9].

With `O=C1OC2(c3ccc(O)cc3Oc3cc(O)ccc32)c2ccccc21`, the outcome in [10], in assay [9] and in assay [11] was inactive.

As to `CC(=O)C1C(=O)C=C(C)OC1=O` (stereo not drawn), the compound was called inactive in assay [10], in [11] and in assay [12].

For `O=C(c1ccc(OCCN2CCCCC2)cc1)c1c(-c2ccc(O)cc2)sc2cc(O)ccc12`, the AC50 in assay [2] is 6.51 µM (active) and 6.99 µM (active) and 5.41 µM (active); in assay [4], 1.7 µM (active) and 3.59 µM (active) and 1.46 µM (active); in [5] it was 4.67 µM (active); in assay [13] it was 14.6 µM (active); in assay [6] it was 2.14 µM (active); in [8], 1.76 µM (active). The AC50 in [14] was 9.25 µM (active); in assay [9] it was 0.366 µM (active).

As to `c1coc(CNc2ncnc3nc[nH]c23)c1`, in assay [12], the call was inactive.

Consider `Cc1cc(O)c(C)c(C)c1O`, for which, in assay [9], the outcome was inactive.

Consider `C1=COCCC1`, for which the compound was called inactive in [12].

As for `C=C(C)C(=O)OCCC(C)OC(=O)C(=C)C` (stereo not drawn), in assay [7], the concentration at half-maximal activity (AC50) is 20.1 µM (active). For the same compound, in assay [12], the compound was called inactive.

Regarding `CC(CO)(CO)[N+](=O)[O-]`, in assay [15], the compound was called inactive.

Turning to `[Cl][Dy]([Cl])[Cl]`, the AC50 in assay [6] is 17.4 µM (active).

For the compound `CCC(=O)OCC=Cc1ccccc1`, the AC50 in assay [8] was 29.2 µM (active).

Consider `OC[C@@H](O)[C@H](O)[C@@H](O)[C@@H](O)CO`, for which, in assay [12], the result was inactive.

On to `CC(C)Cc1ccccc1`, for which the compound was classed as inactive in [14].

On to `CCC(C)(C)C1CCC(=O)CC1`, for which the outcome in assay [4], in [16] and in [12] was inactive.

Regarding `C=C1CC[C@H]2O[C@]2(C)CC[C@@H]2[C@@H]1CC2(C)C`, in assay [15], the outcome was inactive.

For `C=CC(O)CCCCC` (stereo not drawn), in assay [4], the outcome was inactive.
